Records with an inconclusive call do not appear. Activity calls are given as the source filed them. Unless noted, the call rests on the fitted dose curve; in most records, active means well fitted curve in the direction sought with a large enough effect in the repeat runs; inconclusive means weak or mixed curves; inactive means no such curve, though single readings can be large; an effect the other way counts as inactive or inconclusive.
Key:
[1] = molecular target: Retinoic acid receptor RXR-alpha (Homo sapiens) (UniProt P19793); assay: qHTS assay to identify small molecule agonists of the RXR signaling pathway (AID 1159527; calls by dose curve; further: nearly all actives have a fitted effect of over 35% in size)
In short: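 GeneBLAzer RXR-alpha-UAS-bla HEK 293T cells in 2% charcoal-stripped FBS medium were exposed to compounds for 16 hr at 37 C in agonist mode. Beta-lactamase reporter read as 460/530 nm FRET ratio after 2 hr substrate loading.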

[2] = qHTS assay to identify small molecule agonists of the RXR signaling pathway - cell viability counter screen (AID 1159529); further: series mostly up to about 77 µM; nearly all actives have a fitted effect of over 50% in size
In short: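 RXR-alpha-UAS-bla HEK 293T cells in medium with 2% charcoal-stripped FBS were pre-incubated 5 hr, then compound-treated 16 hr at 37 C. Viability was read by CellTiter-Glo luminescence in the same wells as the beta-lactamase assay, with tetraoctyl ammonium bromide as positive control.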

[3] = qHTS assay to identify small molecule antagonists of the retinoid acid receptor (RAR) signaling pathway - cell viability counter screen (AID 1159551); further: nearly all actives have a fitted effect of over 35% in size
In short: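 Cytotoxicity counter screen: ATP content quantified by CellTiter-Glo luminescence in C3RL4 cells treated 6 hr at 37 C with compound and retinol (1 uM final). Cells plated at 1,000/well and cultured overnight before dosing.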

[4] = qHTS assay to identify small molecule antagonists of the retinoic acid receptor (RAR) signaling pathway (AID 1159552; further: nearly all actives have a fitted effect of over 50% in size)
In short: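 Retinol signaling pathway inhibitors screened in C3RL4 RARE-luciferase reporter cells seeded overnight at 37 C, then compounds added with 1 uM (final) retinol as pathway substrate. After 6 hr at 37 C, luciferase luminescence read after 30 min at room temperature.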

[5] = qHTS assay to identify small molecule antagonists of the estrogen related receptor (ERR) signaling pathway from Tox21 library - cell viability counter screen (AID 1224834); further: nearly all actives have a fitted effect of over 30% in size
In short: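 CellTiter-Fluor fluorescence, read after 30 min at 37 C, measures viability of ERR cells. Cells plated at 2,000/well and incubated 6 h before pin-tool compound addition, then exposed 17.5 hours at 37 C.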

[6] = molecular target: Luciferin 4-monooxygenase (Photinus pyralis) (UniProt P08659); assay: qHTS assay to identify small molecule inhibitors of firefly luciferase (AID 1224835); further: series mostly up to about 120 µM; nearly all actives have a fitted effect of over 25% in size
In short: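 Inhibition of purified Photinus luciferase is measured by luminescence. Substrate levels (D-luciferin, ATP) sit at their KM values. Each compound is tested in a concentration series.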

[7] = qHTS assay to identify small molecule agonists of the constitutive androstane receptor (CAR) signaling pathway - cell viability counter screen (AID 1224836); further: series mostly up to about 92 µM; nearly all actives have a fitted effect of over 45% in size
In short: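 HepG2 cells stably carrying hCAR and a CYP2B6-2.2kb reporter; 15-concentration compounds plus PK11195 (final 0.75 uM), 23 hr at 37 C/5% CO2. Viability read by CellTiter-Fluor fluorescence.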

[8] = qHTS assay to identify small molecule antagonists of the constitutive androstane receptor (CAR) signaling pathway - cell viability counter screen (AID 1224837); further: series mostly up to about 92 µM; nearly all actives have a fitted effect of over 45% in size
In short: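 Cytotoxicity counter-screen: CellTiter-Fluor fluorescence after 23 h compound exposure (15-point qHTS) in double-stable HepG2-CYP2B6-hCAR cells, with 50 nM CITCO added.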

[9] = molecular target: Nuclear receptor subfamily 1 group I member 3 (Homo sapiens) (UniProt Q14994); assay: qHTS assay to identify small molecule antagonists of the constitutive androstane receptor (CAR) signaling pathway (AID 1224838);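 further: HepG2 cells stably expressing hCAR with CYP2B6 luciferase reporter stimulated by CITCO; nearly all actives have a fitted effect of over 40% in size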
In short: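 Antagonism measured as luciferase signal (ONE-Glo, 30 min, room temperature) in CAR-stimulated cells: HepG2-CYP2B6-hCAR double-stable line exposed 24 hr at 37 C to compound in a 15-point series plus 50 nM CITCO.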

[10] = molecular target: Nuclear receptor subfamily 1 group I member 3 (Homo sapiens) (UniProt Q14994); assay: qHTS assay to identify small molecule agonists of the constitutive androstane receptor (CAR) signaling pathway (AID 1224839);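 further: HepG2 cells stably carrying human CAR and a CYP2B6 luciferase reporter; series mostly up to about 92 µM; nearly all actives have a fitted effect of over 15% in size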
In short: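 HepG2 cells stably co-transfected with hCAR and a CYP2B6-2.2kb luciferase reporter; compounds at 15 concentrations with 0.75 uM PK11195 present. After 24 hr at 37 C, luciferase read by ONE-Glo luminescence.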

[11] = qHTS assay to identify small molecule antagonists of the estrogen related receptor signaling pathway with the pleiotropic PPARgamma coactivator (PGC) from Tox21 10K library - cell viability counter screen (AID 1224840; active means well fitted cell-killing curve with a large enough effect in the repeat runs, not every such curve was filed as active; further: nearly all actives have a fitted effect of over 40% in size)
In short: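 Counter-screen for cytotoxicity: after 17.5 h compound exposure at 37 C, CellTiter-Fluor reagent added to PGC/ERR cells for 30 min and fluorescence read. Cells were seeded at 2,000 per well 6 h before dosing.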

[12] = qHTS assay to identify small molecule antagonists of the estrogen related receptor signaling pathway with the pleiotropic PPARgamma coactivator (PGC) from Tox21 10K library (AID 1224841; call rule not given here; further: series mostly up to about 92 µM; actives are mostly falling curves and most rising ones were filed inactive; nearly all actives have a fitted effect of over 50% in size)
In short: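 Luminescence (One-Glo, 30 min at room temperature) after 18 h compound treatment at 37 C of PGC/ERR reporter cells plated at 2,000 cells/well and settled 6 h beforehand.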

[13] = qHTS assay to identify small molecule agonists of the estrogen related receptor signaling pathway with the pleiotropic PPARgamma coactivator (PGC) from Tox21 10K library (AID 1224842); further: nearly all actives have a fitted effect of over 15% in size
In short: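 Luminescence from One-Glo (30 min, room temperature) measured after PGC/ERR cells had 18 h at 37 C with pinned compound (23 nL in DMSO). Cells had been seeded at 2,000 per well and pre-incubated 6 h.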

[14] = qHTS assay to identify small molecule agonists of the retinoic acid receptor (RAR) signaling pathway (AID 1159553)
In short: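 Luminescence was measured 30 min after luciferase reagent addition at room temperature. Before that, C3RL4 reporter cells (1,000 per well, plated overnight) were treated with compound for 6 hr at 37 C and 5% CO2.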
On the % scale 0 is the no-effect control and ±100 the full control effect.

Sequence of Luciferin 4-monooxygenase (Photinus pyralis) (P08659 whole entry, looked up): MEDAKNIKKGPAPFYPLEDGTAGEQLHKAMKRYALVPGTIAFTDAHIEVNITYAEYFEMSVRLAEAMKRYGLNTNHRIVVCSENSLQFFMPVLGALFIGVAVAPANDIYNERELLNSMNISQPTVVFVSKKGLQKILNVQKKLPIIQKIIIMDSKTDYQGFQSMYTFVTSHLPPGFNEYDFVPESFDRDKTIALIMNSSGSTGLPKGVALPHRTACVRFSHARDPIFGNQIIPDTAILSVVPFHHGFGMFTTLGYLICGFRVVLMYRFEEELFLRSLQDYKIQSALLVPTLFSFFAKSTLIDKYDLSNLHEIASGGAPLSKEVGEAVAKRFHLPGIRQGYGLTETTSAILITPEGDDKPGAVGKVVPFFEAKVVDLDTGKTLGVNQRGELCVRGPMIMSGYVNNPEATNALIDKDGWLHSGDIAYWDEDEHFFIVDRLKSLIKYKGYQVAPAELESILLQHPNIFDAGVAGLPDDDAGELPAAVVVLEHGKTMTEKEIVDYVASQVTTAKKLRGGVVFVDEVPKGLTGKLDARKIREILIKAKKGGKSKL
Sequence of Nuclear receptor subfamily 1 group I member 3 (Homo sapiens) (Q14994 whole entry, looked up): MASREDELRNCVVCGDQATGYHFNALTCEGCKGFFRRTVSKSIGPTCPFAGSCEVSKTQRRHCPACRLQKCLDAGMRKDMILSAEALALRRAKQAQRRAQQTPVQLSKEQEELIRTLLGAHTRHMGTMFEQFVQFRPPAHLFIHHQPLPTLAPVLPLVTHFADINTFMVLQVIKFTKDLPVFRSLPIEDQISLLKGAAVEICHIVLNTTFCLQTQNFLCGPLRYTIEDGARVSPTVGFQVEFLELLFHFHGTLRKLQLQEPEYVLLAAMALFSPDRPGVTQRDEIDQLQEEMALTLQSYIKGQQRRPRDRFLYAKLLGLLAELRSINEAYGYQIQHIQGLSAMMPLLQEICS
Sequence of Retinoic acid receptor RXR-alpha (Homo sapiens) (P19793 whole entry, looked up): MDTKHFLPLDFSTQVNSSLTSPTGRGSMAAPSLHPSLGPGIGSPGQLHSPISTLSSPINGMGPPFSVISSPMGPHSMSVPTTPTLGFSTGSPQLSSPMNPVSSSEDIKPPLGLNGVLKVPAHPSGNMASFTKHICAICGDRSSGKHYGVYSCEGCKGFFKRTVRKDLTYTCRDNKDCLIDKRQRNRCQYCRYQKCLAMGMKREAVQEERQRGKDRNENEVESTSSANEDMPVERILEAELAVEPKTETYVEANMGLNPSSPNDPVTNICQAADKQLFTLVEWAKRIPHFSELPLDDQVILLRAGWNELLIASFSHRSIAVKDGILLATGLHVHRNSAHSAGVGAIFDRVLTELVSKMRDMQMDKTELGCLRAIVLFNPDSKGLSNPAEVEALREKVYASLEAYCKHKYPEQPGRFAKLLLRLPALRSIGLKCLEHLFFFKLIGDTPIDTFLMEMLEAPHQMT

C1CN(CCOCCN2CCOCC2)CCO1
inactive: Potency [1] | Potency [2] | outcome [3] | Potency [4] | Potency [5] | Potency [6] | Potency [7] | Potency [8] | Potency [9] | Potency [10] | Potency [11] | Potency [12] | outcome [13]

O=C[C@H](O)[C@@H](O)[C@H](O)[C@H](O)CO
inactive: Potency [1] | Potency [2] | outcome [3] | Potency [5] | Potency [7] | Potency [8] | Potency [9] | Potency [10] | Potency [12] | outcome [13]

CC(=O)OCC(=O)[C@@]1(O)CCC2C3CCC4=CC(=O)CC[C@]4(C)C3[C@@H](O)C[C@@]21C (stereo partly drawn)
inactive: Potency [1] | Potency [2] | outcome [3] | Potency [4] | Potency [5] | Potency [6] | Potency [7] | Potency [8] | Potency [9] | Potency [10] | Potency [12] | outcome [13]

CCOC(=O)CC(C)=O
inactive: Potency [1] | Potency [2] | outcome [3] | Potency [4] | Potency [5] | Potency [7] | Potency [8] | Potency [11]

CO[Si](CCCOCC1CO1)(OC)OC (stereo not drawn)
inactive: Potency [2] | outcome [3] | Potency [4] | Potency [14] | Potency [5] | Potency [7] | Potency [8] | Potency [9] | Potency [10] | Potency [11]

C=C1CC[C@H]2C[C@@H]1C2(C)C
inactive: Potency [1] | Potency [2] | outcome [3] | Potency [4] | Potency [5] | Potency [7] | Potency [8] | Potency [11]

CCc1nccnc1CC
inactive: Potency [1] | Potency [2] | activity change, negative = cytotoxicity [3] 1.72% [at 19 µM] | activity, negative = inhibition [4] 7.06% [at 19 µM] | viability change, negative = cytotoxic [5] 6.79% [at 19 µM] | activity change, negative = inhibition [6] 1.9% [at 23.6 µM] | viability change, negative = cytotoxic [7] 4.25% [at 19 µM] | activity change, negative = cytotoxicity [8] -1.21% [at 19 µM] | activity, negative = inhibition [9] -16.5% [at 19 µM] | activation [10] -0.0673% [at 19 µM] | viability change, negative = cytotoxic [11] 1.05% [at 19 µM] | activity, negative = inhibition [12] 4.39% [at 19 µM] | activation [13] 1.3% [at 19 µM]

CC(=O)OC/C=C(\C)CC/C=C(\C)CCC=C(C)C
inactive: Potency [1] | Potency [2] | outcome [3] | Potency [4] | Potency [5] | Potency [6] | Potency [7] | Potency [8] | Potency [9] | Potency [10] | Potency [11] | Potency [12] | outcome [13]

N=C(N)c1ccc(OCCCOc2ccc(C(=N)N)cc2)cc1
inactive: Potency [1] | Potency [2] | outcome [3] | Potency [4] | Potency [5] | Potency [6] | Potency [7] | Potency [8] | Potency [9] | Potency [10] | Potency [11] | Potency [12] | outcome [13]

Cc1cc(O)cc2c1O[C@](C)(CCC[C@H](C)CCC[C@H](C)CCCC(C)C)CC2
inactive: Potency [1] | Potency [2] | outcome [3] | Potency [4] | Potency [5] | Potency [6] | Potency [7] | Potency [8] | Potency [9] | Potency [10] | Potency [11] | Potency [12] | outcome [13]

Source: PubChem BioAssay (Tox21)
